The source of these data is PubChem BioAssay (NCATS).

Records with an inconclusive call do not appear. The source made the active and inactive calls. The call rests on the fitted dose curve; in most records, active means well fitted inhibition curve with a large enough effect; inconclusive means small, poorly fitted or top-dose-only effect; inactive means flat fitted curve, though single readings scatter. Bridge positions count the residues as written; N and C are the ends. Square brackets hold non-standard residues; d marks the D form. Peptide text beside a SMILES is read from it. * marks the point of attachment. Ileψ(thiazoline)Cys = CC[C@H](C)[C@H](N)C1=N[C@H](C(=O)*)CS1; d(aIle) = CC[C@H](C)[C@@H](N)C(=O)O; dOrn = NCCC[C@@H](N)C(=O)O
Potency means the concentration at half of the fitted maximal effect.

The test system of one assay is TAB109. The assay is described as follows: qHTS profiling for inhibitors of Plasmodium falciparum proliferation (AID 504749). Further: nearly all actives have a fitted effect of over 60% in size.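 On activity, negative = inhibition: 0% = DMSO vehicle and full inhibition = artemisinin control.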 The note with it: P. falciparum in erythrocytes, SYBR Green DNA, 72 h; series mostly up to 12.8 µM; activity, negative = inhibition: at the top concentration. An outline of the steps: (§1)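 Parasite proliferation within erythrocytes, 72 h exposure. Endpoint: SYBR Green I fluorescence after overnight lysis at room temperature. Controls: 0.29 uM artemisinin, DMSO.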
On the technique in general: In qHTS, concentration-response curves come from the screen itself.
As to `C[C@H](CCC(=O)O)[C@H]1CC[C@@H]2[C@@H]3[C@@H](O)C[C@H]4C[C@@H](O)CC[C@@]4(C)[C@H]3CC[C@@]21C`, the “activity, negative = inhibition” value is -9.52% (inactive). For the compound `CN(C/C=C\c1ccccc1)Cc1cccc2ccccc12`, the “activity, negative = inhibition” value is -8.47% [at 28.7 µM] (inactive).

Regarding `C[C@H](C(=O)O)c1cccc(Oc2ccccc2)c1`, the “activity, negative = inhibition” value is -11.1% (inactive). Take `CC1(C)[C@@H](OC(=O)CCC(=O)O)CC[C@@]2(C)[C@H]1CC[C@@]1(C)[C@H]2C(=O)C=C2[C@H]3C[C@](C)(C(=O)O)CC[C@]3(C)CC[C@@]21C`: the “activity, negative = inhibition” value is 11.2% (inactive).

As for `CCOC(=O)O[C@@H](C)OC(=O)[C@@H]1N2C(=O)[C@@H](NC(=O)[C@@H](N)c3ccccc3)[C@H]2SC1(C)C`, the “activity, negative = inhibition” value was -5.37% (inactive). `Cc1ccsc1/C=C\C1=NCCCN1C`: the “activity, negative = inhibition” value is 14% (inactive).

With `C#C[C@]1(O)CC[C@@H]2[C@H]3CCC4=CCCC[C@@H]4[C@@H]3CC[C@@]21C`, the “activity, negative = inhibition” value is 9.16% (inactive). The same measure, in the same setting: then `CC[C@H](C)[C@H](N)C1=N[C@H](C(=O)N[C@@H](CC(C)C)C(=O)N[C@@H](CCC(=O)O)C(=O)N[C@@H](C(=O)N[C@H]2CCCCNC(=O)[C@@H](CC(N)=O)NC(=O)[C@@H](CC(=O)O)NC(=O)[C@@H](Cc3cnc[nH]3)NC(=O)[C@@H](Cc3ccccc3)NC(=O)[C@@H]([C@@H](C)CC)NC(=O)[C@@H](CCCN)NC2=O)[C@@H](C)CC)CS1` ({Ileψ(thiazoline)Cys}-LE[d(aIle)]K[dOrn][d(aIle)][dF][dH][dD][dN]; lactam 4-C), with -0.357% (inactive); and `O=C(O)COCCN1CCN([C@@H](c2ccccc2)c2ccc(Cl)cc2)CC1`, with -18.8% (inactive); and `CCN(CC)CCOC(=O)[C@@H](Cc1cccc2ccccc12)C[C@@H]1CCCO1`, with -10.1% (inactive). Regarding `Clc1ccc([C@H](Cn2ccnc2)OCc2c(Cl)cccc2Cl)c(Cl)c1`, the Potency was 2.82 µM (active). On the same count and under the same terms, then `C[C@@H](CNC1CCCCC1)OC(=O)c1ccccc1`, with 3.55 µM (active). Consider `CC[C@H](CO)NCCN[C@@H](CC)CO`, for which the “activity, negative = inhibition” value was 1.64% (inactive).

Another assay has as its system TAB113. Described as above. The settings on record: P. falciparum in erythrocytes, SYBR Green DNA, 72 h; series mostly up to 12.8 µM; activity, negative = inhibition: at the top concentration. An outline of the steps:
as §1
With `C[C@H](CCC(=O)O)[C@H]1CC[C@@H]2[C@@H]3[C@@H](O)C[C@H]4C[C@@H](O)CC[C@@]4(C)[C@H]3CC[C@@]21C`, the “activity, negative = inhibition” value is -28.9% (inactive). For `CN(C/C=C\c1ccccc1)Cc1cccc2ccccc12`, the “activity, negative = inhibition” value was 1.87% [at 28.7 µM] (inactive).

In the case of `CCN(CCCCOC(=O)c1ccc(OC)c(OC)c1)[C@@H](C)Cc1ccc(OC)cc1`, the “activity, negative = inhibition” value was -6.55% (inactive).

Take `C[C@H](C(=O)O)c1cccc(Oc2ccccc2)c1`: the “activity, negative = inhibition” value is 5.85% (inactive). `CC1(C)[C@@H](OC(=O)CCC(=O)O)CC[C@@]2(C)[C@H]1CC[C@@]1(C)[C@H]2C(=O)C=C2[C@H]3C[C@](C)(C(=O)O)CC[C@]3(C)CC[C@@]21C`: the “activity, negative = inhibition” value was 7.38% (inactive). Still for that read-out and setting: then `CCOC(=O)O[C@@H](C)OC(=O)[C@@H]1N2C(=O)[C@@H](NC(=O)[C@@H](N)c3ccccc3)[C@H]2SC1(C)C`, with 1.52% (inactive); and `Cc1ccsc1/C=C\C1=NCCCN1C`, with 6.51% (inactive); and `C#C[C@]1(O)CC[C@@H]2[C@H]3CCC4=CCCC[C@@H]4[C@@H]3CC[C@@]21C`, with 4.19% (inactive). For `CC[C@H](C)[C@H](N)C1=N[C@H](C(=O)N[C@@H](CC(C)C)C(=O)N[C@@H](CCC(=O)O)C(=O)N[C@@H](C(=O)N[C@H]2CCCCNC(=O)[C@@H](CC(N)=O)NC(=O)[C@@H](CC(=O)O)NC(=O)[C@@H](Cc3cnc[nH]3)NC(=O)[C@@H](Cc3ccccc3)NC(=O)[C@@H]([C@@H](C)CC)NC(=O)[C@@H](CCCN)NC2=O)[C@@H](C)CC)CS1` ({Ileψ(thiazoline)Cys}-LE[d(aIle)]K[dOrn][d(aIle)][dF][dH][dD][dN]; lactam 4-C), the “activity, negative = inhibition” value was 7.43% (inactive). `O=C(O)COCCN1CCN([C@@H](c2ccccc2)c2ccc(Cl)cc2)CC1`: the “activity, negative = inhibition” value is -5.72% (inactive). The same measure, in the same setting: then `CCN(CC)CCOC(=O)[C@@H](Cc1cccc2ccccc12)C[C@@H]1CCCO1`, with 3.11% (inactive). Regarding `Clc1ccc([C@H](Cn2ccnc2)OCc2c(Cl)cccc2Cl)c(Cl)c1`, the Potency was 3.98 µM (active). For `CC[C@H](CO)NCCN[C@@H](CC)CO`, the “activity, negative = inhibition” value is 1.62% (inactive).
